The record followed here is PubChem BioAssay (NCI).

Each structure is given as a SMILES string. About 83,000 compounds went through this panel and 20% of them were active in at least one assay; those are over-represented in the sample as a whole.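 Method: cells in 96-well plates; compound added at one concentration; 48 h incubation; percent growth measured; values under 10 scored active.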 Values without a mark were called inactive. Calls of active or inactive are those of the source.

The subject of the assay is IGROV1 ovarian. The assay can be described thus: NCI-60 one-dose screen, 48 h (100 = growth as untreated, 0 = no growth, -100 = all killed). The conditions noted are these: 10 µM unless noted. How it is done:
Growth inhibition of the IGROV1 human tumor cell line is measured as a screen for anti-cancer activity. Cells are grown in 96 well plates and exposed to the test compound for 48 hours. Compounds are tested at a single concentration, which is 10^-5 M for most compounds. The reported endpoint is percent growth (GI% or GIPRCNT), where numbers from 0 - 100% represent growth inhibition, and numbers from -100% - 0 represent cell death. For example, a value of 40 represents 60% growth inhibition. A value of 0 means no net growth occurred over the course of the experiment. A value of -40 indicates 40% of cells at the beginning of the experiment died by the end of the experiment. A value of -100 means all cells are dead at the end of the experiment.
NCI-60 Human Tumor Cell Lines Screen was performed using the standard one-dose NCI protocol, which is described in more detail at https://dtp.cancer.gov/discovery_development/nci-60/default.htm.
Compounds with GIPRCNT values below 10 were considered active. Activity score was based on GIPRCNT using the following formula: […]
Score is 0 for GIPRCNT values of 100 or above, 50 for GIPRCNT values of 0, and 100 for GIPRCNT values of -100.
For `COc1cc2nccc(Oc3ccc(NC(=O)C4(C(=O)Nc5ccc(F)cc5)CC4)cc3)c2cc1O`, the growth is 52.1%.
On to `CC(C)=CCC[C@H](C)c1ccc(C)c2c1OCN(CCO)C2`, for which the growth was 66.7%.
For `O=C(/C=C/c1ccccc1)n1c(-c2ccccc2)nc2ccccc21`, the growth was 105%.
As for `COc1cc(C2Nc3ccccc3S2)cc(CN2CCOCC2)c1O` (stereo not given), the growth was 39%.
Then `Cc1cc(C#Cc2ccccc2)ccc1-n1c(/C=C/c2ccc(F)cc2)nc2ccccc2c1=O`, with 95.2%; and `CC(C)N1CCN(c2ccncc2S(=O)(=O)N2CCN(C)CC2)CC1`, with 119%; and `Fc1ccc2c(CN3CCO[C@H](COc4cccc(Cl)c4)C3)c[nH]c2c1`, with 63%.
`C=CCN(CCOC(=O)c1ccc([N+](=O)[O-])cc1)CCOC(=O)c1ccc([N+](=O)[O-])cc1`: the growth is 88.1%.
Take `N#Cc1nc(-c2cccc(Br)c2)cc(-c2ccc(Nc3nc(N4CCCCC4)nc(N4CCCCC4)n3)cc2)c1N`: the growth was -45.4% (active).
Turning to `CCCOC(=O)C1c2cc3c(cc2CC(C)C1C(=O)OCCC)OCO3` (stereo not given), the growth is 75.8%.
For `CN(C)CCOc1nc2c3ccncc3cc(-c3cccc(Cl)c3)c2c2cnccc12`, the growth is 28.9%.
Then `O=C1c2ccccc2C2N1CCC1CCc3ccccc3N12` (stereo not given), with 99.8%; and `Cc1ccc2cc3c(NC(=O)c4cccnc4)nn(C)c3nc2c1`, with 80.6%.
Consider `Cc1ccc(N2C3c4ccccc4N(S(=O)(=O)c4ccc(C)cc4)C2c2ccccc2N3S(=O)(=O)c2ccc(C)cc2)cc1`, for which the growth was 107%.
As for `COc1cc(NC(C)CCCN)c2ncccc2c1Sc1ccc(Cl)cc1` (stereo not given), the figure is 38.9%.
Then `COc1ccc2cc(-c3nc(C)c(C(C)=O)c(-c4ccc(C)cc4)n3)ccc2c1`, with 101%; and `CC(C)[C@H](CN)NC[C@H](C)NS(=O)(=O)c1ccc(C(C)(C)C)cc1`, with 97%; and `COC(=O)C1(C)COP(=O)(NC23CC4CC(CC(C4)C2)C3)OC1` (stereo not given), with 106%.
For `CCCCn1cnc(-c2cc(-c3ccccc3)cc(C(F)(F)F)c2)n1`, the growth is 103%.
In the case of `CC(=O)c1ccc(-n2c(-c3cc(-c4ccsc4)n[nH]3)n[nH]c2=S)cc1`, the growth was 107%.
Then `COC(=O)C(CCC(=O)CCl)N1C(=O)c2ccccc2C1=O` (stereo not given), with 27.2%.
For the compound `CCCc1n(Cc2ccc3ccccc3n2)cc[n+]1Cc1ccc2ccccc2n1`, the growth was 30.6%.
Regarding `Cc1ccc(Nc2nc(NCCO)c3ccccc3n2)cc1C`, the growth was 20.2%.
Then `COC(=O)c1cc2oc(/C=N/NC(=O)c3cc4oc(-c5cccc(C(F)(F)F)c5)cc4[nH]3)cc2n1Cc1ccccc1`, with 89.6%; and `CC1CN(CCCOC(=O)Nc2ccc(Cl)cc2)CCN1C(C)(C)C` (stereo not given), with 100%; and `COc1c(B(O)O)cccc1-c1nc2c(F)cc3n[nH]c(C)c3c2c2c1CCCC2`, with 16.3%.
Then `CCN(CC)Cc1cc(Nc2nc(NC3CCC(N(C)C)CC3)c3ccccc3n2)ccc1OC` (stereo not given), with 82.4%; and `O=C(O)c1ccccc1N=Cc1ccccc1`, with 101%.
As for `COc1ccc(C2C3CCc4ccccc4C3=NN2C(=O)c2cc(OC)c(OC)c(OC)c2)cc1O` (stereo not given), the figure is 46.6%; as for `O=C(Nc1ccc(Oc2ccc(Nc3nc4ccccc4s3)cc2)cc1)Nc1ccc(Cl)c(C(F)(F)F)c1`, 17%; as for `Cc1ccc(NC(=O)c2[nH]c(SCCN(C)C)nc2-c2ccc(F)cc2)cc1Nc1ccc2ncn(C)c(=O)c2c1`, 39.8%.
With `CCCCCCCCNC(C)C(O)c1ccc(SC(C)C)cc1` (stereo not given), the growth was 18.8%.
Turning to `O=[N+]([O-])c1ccccc1CN1CCCCC1`, the growth is 114%.
Then `CCN1CCN(Cc2ccc(NC(=O)c3nc4ccc5[nH]ncc5c4c4c3CCCC4)cc2C(F)(F)F)CC1`, with -47.6% (active); and `SCc1ccc(CS)cc1`, with 105%.
On to `CNCc1ccccc1CN(CC(=O)Nc1ccc2c(c1)CC1(C2)C(=O)Nc2ncccc21)C(=O)C(C)(C)C` (stereo not given), for which the growth was 92.4%.
Turning to `CO[C@@]12[C@@H]3NC3CN1C1=C(C(=O)C(N)=C(C)C1=O)[C@@H]2COC(N)=O` (stereo not given in full), the growth was 33.1%.
As for `C1=C\CCCCN2CC[C@H]3[C@H](CCCC/C=C\CCCN4C[C@@H](CCCCC/1)C[C@@H]3C4)C2`, the figure is -11.3% (active).
For `Cc1cc(C)c2c(n1)sc1c(Nc3ccc(Cl)cc3Cl)ncnc12`, the growth was 69.5%.
Regarding `COC1=CC(c2ccc[nH]2)=N/C1=C\c1[nH]c(C)c(C(=O)CCCCCCCCC(=O)O[C@H]2CC[C@H]3C4CCc5cc(O)ccc5C4CC[C@]23C)c1C` (stereo not given in full), the growth is 22.7%.
